The supplement of paper PMC3545927
The list shows a part of the results. The true hit rate is not given.

Molecular target: furin, P09958
Experiment: furin cleavage Z-score vs untreated control; higher = more cleavage, active = 3.5 or more, inactive = 1 or less, 8 variable residues between constant flanks
Method in brief: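 Peptides 8 residues long, fused to a cDNA oligonucleotide, were fixed to magnetic beads by the N-terminus and exposed to purified furin. The 0.01 ml reactions contained 50 mM HEPES pH 7.5 with CaCl2 and NaCl at 1:10 enzyme:substrate and ran 7.5, 15 or 30 min. For the cleavage Z-score, log counts of sequenced released DNA were compared with furin-free reactions, lowess-adjusted and scaled by median absolute deviation.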

furin, P09958, sequence (P09958 whole entry): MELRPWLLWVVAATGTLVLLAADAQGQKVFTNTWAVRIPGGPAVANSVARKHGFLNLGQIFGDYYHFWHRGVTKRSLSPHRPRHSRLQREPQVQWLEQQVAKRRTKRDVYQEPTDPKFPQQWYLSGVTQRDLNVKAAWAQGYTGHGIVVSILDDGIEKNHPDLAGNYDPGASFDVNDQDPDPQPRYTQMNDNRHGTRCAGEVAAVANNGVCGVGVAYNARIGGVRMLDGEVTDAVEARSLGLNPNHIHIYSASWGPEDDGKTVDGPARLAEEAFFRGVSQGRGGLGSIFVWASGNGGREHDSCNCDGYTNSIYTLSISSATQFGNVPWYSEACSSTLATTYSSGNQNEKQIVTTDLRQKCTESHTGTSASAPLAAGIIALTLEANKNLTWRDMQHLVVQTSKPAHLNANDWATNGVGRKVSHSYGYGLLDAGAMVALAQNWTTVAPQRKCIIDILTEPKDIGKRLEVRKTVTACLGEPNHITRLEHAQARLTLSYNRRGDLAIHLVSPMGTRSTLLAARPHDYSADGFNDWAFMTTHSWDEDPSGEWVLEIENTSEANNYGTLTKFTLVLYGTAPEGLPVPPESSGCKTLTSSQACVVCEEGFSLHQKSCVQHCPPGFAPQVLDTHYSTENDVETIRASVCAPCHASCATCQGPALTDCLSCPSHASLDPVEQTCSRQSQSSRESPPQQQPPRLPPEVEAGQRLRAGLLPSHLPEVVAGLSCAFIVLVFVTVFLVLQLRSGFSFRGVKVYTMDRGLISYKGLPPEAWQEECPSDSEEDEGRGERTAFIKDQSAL

| Sequence | furin cleavage Z-score (7.5 min) | furin cleavage Z-score (15 min) | furin cleavage Z-score (30 min) |
| --- | --- | --- | --- |
| CAMEECSLHLAGNASASA [HC1725] | -0.0304 (inactive) | 0.668 (inactive) | 0.792 (inactive) |
| CAKRSHLKRDAGNASASA [FS-680] | 6.24 (active) | 7.72 (active) | 6.62 (active) |
| CAREGRLKRDAGNASASA [FS-1256] | 11.7 (active) | 13 (active) | 11 (active) |
| CARYGRFLQPAGNASASA [FS-3134] | 0.584 (inactive) | 1.53 | 0.786 (inactive) |
| CARYGRCKRDAGNASASA [FS-715] | 15.2 (active) | 15.5 (active) | 11.9 (active) |
| CAKQLRLKRDAGNASASA [FS-814] | 15 (active) | 13.5 (active) | 10.4 (active) |
| CAREGRSKALAGNASASA [FS-2911] | 0.205 (inactive) | 2.53 | 0.493 (inactive) |
| CASGPCSAHLAGNASASA [HC2496] | -0.802 (inactive) | 0.24 (inactive) | 0.168 (inactive) |
| CAADAVDGAGAGNASASA [CS10] | 0.632 (inactive) | -1.19 (inactive) | 1.15 |
| CALNNTRPPLAGNASASA [HC430] | 2.07 | 0.471 (inactive) | 1.95 |
| CACGSSDLYLAGNASASA [HC723] | -2.29 (inactive) | -1.54 (inactive) | -0.552 (inactive) |
| CATTPCSVSWAGNASASA [HC1890] | -0.725 (inactive) | -1.82 (inactive) | -0.963 (inactive) |
| CAQVGDFHYVAGNASASA [HC1208] | -1.01 (inactive) | 0.348 (inactive) | -0.0115 (inactive) |
| CAGPIRLKRDAGNASASA [FS-593] | 15 (active) | 15.3 (active) | 10.9 (active) |
| CAKQHRLKRYAGNASASA [FS-1349] | 11.1 (active) | 11.6 (active) | 10 (active) |
| CARVERFKRDAGNASASA [FS-1567] | 12.4 (active) | 11.1 (active) | 8.4 (active) |
| CALPGNPAIAAGNASASA [HC1051] | 0.0659 (inactive) | -0.342 (inactive) | -0.64 (inactive) |
| CACGPVYCFTAGNASASA [HC412] | 0.624 (inactive) | 0.0869 (inactive) | -0.506 (inactive) |
| CAVKSRKRRKAGNASASA [FS-149] | 11 (active) | 11.7 (active) | 8.76 (active) |
| CAHPLRKRRKAGNASASA [FS-131] | 8.81 (active) | 9.6 (active) | 7.46 (active) |
| CARKRRKRKKAGNASASA [FS-858] | 0.153 (inactive) | 0.772 (inactive) | 1.09 |
| CAPPLVETWKAGNASASA [HC1308] | 2.31 | 0.789 (inactive) | -0.408 (inactive) |
| CASTPCSAHIAGNASASA [HC2564] | -0.152 (inactive) | -1.03 (inactive) | -0.677 (inactive) |

| Sequence | furin cleavage Z-score (7.5 min) | furin cleavage Z-score (15 min) | furin cleavage Z-score (30 min) |
| --- | --- | --- | --- |
| CALWWLQYFLAGNASASA [HC582] | -0.496 (inactive) | -0.768 (inactive) | -1.19 (inactive) |
| CAEVVDSTWVAGNASASA [HC132] | -0.25 (inactive) | 1.14 | -1.05 (inactive) |
| CATTPDSGSWAGNASASA [HC52] | -0.899 (inactive) | -0.656 (inactive) | -0.757 (inactive) |
| CAVLEESKRLAGNASASA [FS-1429] | -0.217 (inactive) | -1.55 (inactive) | -0.503 (inactive) |
| CASTPCSARLAGNASASA [HC2553] | 0.576 (inactive) | 0.581 (inactive) | -0.498 (inactive) |
| CAHTWREKRLAGNASASA [FS-31] | 1.05 | 0.418 (inactive) | 0.0913 (inactive) |
| CASTPCSKHLAGNASASA [HC2534] | 1 | -1.62 (inactive) | 0.302 (inactive) |
| CATTYRSKRLAGNASASA [FS-886] | 8.78 (active) | 10.5 (active) | 9.12 (active) |
| CASTPRSKRLAGNASASA [FS-1091] | 3.77 (active) | 6.77 (active) | 5.46 (active) |
| CAEVQTSTWVAGNASASA [HC2202] | 0.816 (inactive) | 1.29 | 1.14 |
| CADPLVAEEDAGNASASA [HC1289] | -0.0204 (inactive) | -0.956 (inactive) | -0.261 (inactive) |
| CARRRRPRREAGNASASA [FS-1404] | 7.83 (active) | 8.28 (active) | 6.14 (active) |
| CARRPRFKDIAGNASASA [FS-3058] | 0.143 (inactive) | -0.201 (inactive) | 0.618 (inactive) |
| CARRRRPERVAGNASASA [FS-3064] | 0.335 (inactive) | 0.809 (inactive) | 1.19 |
| CADPLRPRREAGNASASA [FS-122] | 5.53 (active) | 5.14 (active) | 4.87 (active) |
| CARRRRPERGAGNASASA [FS-495] | 1.03 | 0.676 (inactive) | 1.87 |
| CARRPRPRREAGNASASA [FS-1480] | 8.98 (active) | 9.92 (active) | 8.21 (active) |
| CALVAFKIMSAGNASASA [HC1092] | -0.725 (inactive) | -0.454 (inactive) | -0.368 (inactive) |
| CASSSRRRRSAGNASASA [FS-1286] | 9.8 (active) | 8.59 (active) | 7.58 (active) |
| CASSSRRSRSAGNASASA [FS-1615] | 7.43 (active) | 8.67 (active) | 6.73 (active) |
| CAAPSRRSRSAGNASASA [FS-216] | 9.21 (active) | 8.84 (active) | 7.91 (active) |
| CAKHSRRRRSAGNASASA [FS-174] | 10.9 (active) | 10.7 (active) | 6.68 (active) |
| CASSREKRRSAGNASASA [FS-1285] | 0.453 (inactive) | 0.575 (inactive) | 2.39 |
